# GIRK2 activator – Activators of human GIRK2-containing channels; HEK293 GIRK2/NPY4 cells, thallium flux fluorescence; 34,000 tested, under 10 active; activation (% efficacy), % for hits at 37.5 µM; AID 1259324; P48051;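 active means primary screen hit, no activity in plain HEK293 cells, and in GIRK2-only cells above 5% efficacy rising with concentration; inactive means the rest, including fluorescent compounds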;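 further: efficacy is normalized control-subtracted fluorescence 15 s after thallium addition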
# AMPAR-TARP mod – modulators of AMPA receptor GluA2-stargazin complexes. O88602+P19491. 40,000 compounds, 3.5% hits. HEK293 GluA2+stargazin, membrane potential dye (FDSS), glutamate EC50; hits were called plate by plate, in both directions. AID 1259245. calls only at 30 µM;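 active means any of four per-well response measures lying three or more SD from its plate-wide compound average, in either direction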
# Active calls of the source: *; i = inactive; nt = not tested or not shown; + = active, no number; ! = not confirmed by another sample. The sample as a whole holds a higher share of hits than the screen did.
SMILES,GIRK2 activator,AMPAR-TARP mod
NC(=O)C1CCN(C(=O)Cc2cc(-c3cc4ccccc4o3)on2)CC1,i,+
COc1cccc(OCCCn2c(C(C)NC(=O)c3ccco3)nc3ccccc32)c1 (stereo not drawn),nt,i
Cc1c(Cl)cccc1NC(=O)C1CCN(c2ccc(-c3cccnc3)nn2)CC1,i,i
CCOc1ccc(S(=O)(=O)Nc2cc(Cl)ccc2O)cc1C,i,i
COc1cc(C)ccc1NC(=O)Cc1csc(SCC(=O)c2ccc(F)cc2)n1,i,nt
Cc1ccnc(Nc2ccc(NCCNS(=O)(=O)c3ccc(F)cc3)nn2)c1,i,+
COCCN(CCOC)C(=O)C1CN(C(C)=O)C1,i,i
Cn1c(=O)c2c(nc3n2CC(c2ccc(F)cc2)=NN3CC(N)=O)n(C)c1=O,nt,+
CCOC(=O)C1CCN(C(=O)Cc2csc(Nc3ccccc3)n2)CC1,i,i
CCOc1ccc(NC(=O)CSc2nc(=O)n(CCO)c3c2CCCC3)cc1,i,+
Cc1[nH]c2ccccc2c1C(=O)C(=O)N1CCN(c2ncnc3c2nnn3C)CC1,i,i
COc1cc2cc(CNc3ccc(C)cc3)c(=O)n(CC(=O)Nc3cccc(Cl)c3)c2cc1OC,i,i
CCCCOC(=O)CCc1nc2ccccc2[nH]c1=O,nt,i
COC(=O)C1CCN(C(=O)c2cc3c(=O)n(C)c(=O)n(C)c3s2)CC1,i,i
COc1ccc(NC(=O)CN2CCCN(Cc3cc(C)ccc3C)S2(=O)=O)c(OC)c1,i,i
O=C(CSc1nccn(-c2ccc(F)cc2)c1=O)Nc1ccc(F)cc1,nt,i
CC(C(=O)Nc1nc2ccc(S(C)(=O)=O)cc2s1)N1C(=O)c2ccccc2S1(=O)=O (stereo not drawn),nt,i
O=C(NC(c1ccccc1)c1ccccc1)N1CCC(c2cccs2)CC1,i,i
Cc1cccc(Nc2ccc(N3CCN(C(=O)c4c(F)cccc4F)CC3)nn2)n1,i,nt
COc1ccc(N2CCN(c3nc4c(c(=O)[nH]c(=O)n4C)n3CC(=O)c3ccccc3)CC2)cc1,nt,i
COc1ccc(OCCCN2C(=O)C3(OCCCO3)c3cccc(C)c32)cc1,i,+!
CC(C)CNc1nnnc2c1cnn2-c1ccccc1,i,i
CNc1ccc(C(=O)N2CCCCC2)cc1,i,i
CC(NC(=O)CCCc1nnc2c(=O)n(-c3ccc(Cl)cc3)ccn12)c1ccccc1 (stereo not drawn),nt,i
Cc1ccc(C(CNC(=O)COc2ccc3ccccc3c2)N(C)C)cc1 (stereo not drawn),i,+
SMILES,GIRK2 activator,AMPAR-TARP mod
COc1ccc(OC)c(NC(=O)c2cc3ccccc3o/c2=N\NS(=O)(=O)c2ccccc2)c1,nt,i
COc1ccc2cc(CNc3ccc(C)cc3)c(=O)n(CC(=O)Nc3cccc(C)c3)c2c1,i,i
CCNC(=O)C1Cc2ccccc2N1C(=O)c1ccc(S(=O)(=O)N2CCOCC2)cc1 (stereo not drawn),i,i
Cc1ccc(NC(=O)N2CCC3(CC2)NC(=O)N(Cc2ccc(Cl)cc2)C3=O)cc1F,i,+
CC(C(=O)NCc1ccncc1)n1nnc2ccccc2c1=O (stereo not drawn),i,i
COc1ccc(NC(=O)CSC2=NS(=O)(=O)c3ccc(C)cc3N2)cc1OC,i,i
Cc1nc(N2CCN(CCO)CC2)nc(Nc2ccc(F)cc2)c1[N+](=O)[O-],i,+
N#Cc1ccccc1NC(=O)CSc1nccnc1N1CCSCC1,i,i
CCc1nnc(NS(=O)(=O)c2ccc(NC(=O)c3cc4cc([N+](=O)[O-])ccc4s3)cc2)s1,nt,+
O=C(COc1ccc(F)cc1)NCCS(=O)(=O)N1CCN(Cc2ccccc2)CC1,i,i
CCSc1ccccc1C(=O)NCCn1cnc(-c2ccccc2)cc1=O,i,+
NS(=O)(=O)c1ccc(NS(=O)(=O)c2ccc(NC(=O)C3CCCCC3)cc2)cc1,i,i
CC(C)C(=O)NCCCn1nc(-c2ccco2)ccc1=O,i,i
Cc1cc(C(=O)Nc2nc3ccc(S(C)(=O)=O)cc3s2)n(C(C)C)n1,i,nt
O=C(NCc1ccc2c(c1)OCO2)C(=O)Nc1cc2c3c(c1)CCC(=O)N3CCC2,i,i
CCNC(=O)C1Cc2ccccc2N1C(=O)/C=C\c1ccccc1 (stereo not drawn),i,i
O=C(Nc1ccc2c(c1)CN(C(=O)c1ccccc1)CC2)C1CC(=O)N(c2ccc(F)cc2)C1 (stereo not drawn),i,i
FC(F)(F)c1cccc(Nc2nc(-c3cccnc3)nc3ccccc23)c1,nt,i
CC(C(=O)Nc1ccc(F)c(F)c1F)N1C(=O)c2ccccc2S1(=O)=O (stereo not drawn),nt,i
Cc1cccc(NC(=O)CSc2nc3nc(C)cc(C)c3c(=O)[nH]2)c1,nt,i
COc1ccccc1C1C=C(c2ccc(Cl)cc2)Nc2nc(NS(C)(=O)=O)nn21 (stereo not drawn),nt,i
CC(C)c1nnc(C2CCN(C(=O)CCSc3ccccc3)CC2)o1,i,i
Cc1cc(N2CCCCC2)nc(N2CCN(C(=O)c3ccccc3)CC2)n1,nt,+
CCCCn1c(=O)c2c(nc3n2CC(C)CN3c2ccccc2OC)n(C)c1=O (stereo not drawn),nt,i
CSc1ncccc1C(=O)N1CCC(CNC(=O)c2ccccc2F)CC1,i,+

# Bioassay records deposited in PubChem by several laboratories.
